Out of some 3,200 compounds screened, about 300 (9.4%) showed activity. The sample as a whole holds a higher share of actives than the screen did.
System: A673/TR/shEF
Test: cell viability (LOESS-normalised, relative to median of negative controls) (log2 ratio); higher = more viable cells (less compound effect), active = hit call of the paper (over 3 MAD below the median)
Conditions: treatment time: 72 h
Summary of the method: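 For three days, A673/TR/shEF Ewing sarcoma cells in 384-well plates (1,500 per well) were treated with library compounds at two or more concentrations or with DMSO controls, after doxycycline had been added or withheld 24 h beforehand to induce EWS-FLI1 shRNA knockdown. Viability was read by CellTiter-Glo luminescence on an Envision reader. The data were LOESS-corrected per plate, divided by the median of negative controls and log2-transformed.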

[1] = 0.25 µM, library screen: screen1, EWS-FLI1 expression: high (no doxycycline)
[2] = 0.25 µM, library screen: screen1, EWS-FLI1 expression: low (doxycycline-induced shRNA knockdown)
[3] = 0.25 µM, library screen: screen2, EWS-FLI1 expression: high (no doxycycline)
[4] = 0.25 µM, library screen: screen2, EWS-FLI1 expression: low (doxycycline-induced shRNA knockdown)
[5] = 2.5 µM, library screen: screen1, EWS-FLI1 expression: high (no doxycycline)
[6] = 2.5 µM, library screen: screen1, EWS-FLI1 expression: low (doxycycline-induced shRNA knockdown)
[7] = 2.5 µM, library screen: screen2, EWS-FLI1 expression: high (no doxycycline)
[8] = 2.5 µM, library screen: screen2, EWS-FLI1 expression: low (doxycycline-induced shRNA knockdown)

Measured: cell viability (log2)

CO/N=C(\C(=O)N[C@@H]1C(=O)N2C(C(=O)O)=C(CSc3nc(=O)c(=O)[nH]n3C)CS[C@H]12)c1csc(N)n1
inactive: [1] 0.112 | [2] 0.0388 | [3] 0.21 | [4] 0.115 | [5] 0.082 | [6] 0.12 | [7] 0.149 | [8] 0.12

CC(=O)Oc1c(Cl)c(C)c2c(c1Cl)OC(=O)c1c(C)c(Cl)c(OC(C)=O)c(Cl)c1O2
inactive: [1] 0.0776 | [2] 0.0649 | [5] 0.0636 | [6] -0.0345

CC1(C)C=Cc2c(cc3occ(-c4ccc5c(c4)OCO5)c(=O)c3c2O)O1
active: [1] -0.098
inactive: [2] 0.0822 | [5] 0.0137 | [6] 0.0314

COc1cc2c(cc1-c1coc3c4c(ccc3c1=O)OC(C)(C)C=C4)OCO2
inactive: [1] 0.0979 | [2] 0.0365 | [5] 0.112 | [6] 0.0354

O=c1c(-c2ccc3c(c2)OCO3)coc2cc(O)ccc12
inactive: [1] 0.113 | [2] 0.0865 | [5] 0.149 | [6] -2.91

COc1c2c(cc3occ(-c4ccc5c(c4)OCO5)c(=O)c13)OC(C)(C)C=C2
active: [1] -0.144
inactive: [2] 0.05 | [5] 0.0889 | [6] 0.0736

COc1c(-c2coc3cc4c(cc3c2=O)CC(O)C(C)(C)O4)ccc2c1C=CC(C)(C)O2 (configuration not stated)
inactive: [1] 0.0473 | [2] 0.0244 | [5] 3e-05 | [6] 0.094

CC(C)=CCc1c2c(c3occ(-c4ccc(O)c(O)c4)c(=O)c3c1O)C=CC(C)(C)O2
inactive: [1] 0.131 | [2] 0.0868 | [5] 0.0962 | [6] 0.19

COc1cc2c3cc1Oc1c(OC)c(OC)cc4c1C(Cc1ccc(O)c(c1)Oc1ccc(cc1)CC3N(C)CC2)N(C)CC4 (configuration not stated)
inactive: [1] 0.135 | [2] 0.0489 | [5] 0.126 | [6] -0.0746

CSCCC(N)C(=O)NC(CC(C)C)C(=O)NC(Cc1ccccc1)C(=O)O (configuration not stated)
inactive: [1] 0.145 | [2] -0.00633 | [5] 0.123 | [6] 0.0328

O=c1cc(N2CCOCC2)oc2c(-c3ccccc3)cccc12
active: [5] -0.134 | 25 µM, library screen: screen1, EWS-FLI1 expression: high (no doxycycline) -0.489 | 25 µM, library screen: screen1, EWS-FLI1 expression: low (doxycycline-induced shRNA knockdown) -0.462
inactive: 0.025 µM, library screen: screen1, EWS-FLI1 expression: high (no doxycycline) 0.213 | 0.025 µM, library screen: screen1, EWS-FLI1 expression: low (doxycycline-induced shRNA knockdown) 0.0453 | [1] 0.204 | [2] 0.0333 | [3] 0.135 | [4] 0.11 | [6] 0.0932 | [7] 0.15 | [8] 0.0123

O=c1cc(-c2cccc3c2Sc2ccccc2S3)oc(N2CCOCC2)c1
inactive: 0.103 µM, library screen: screen3, EWS-FLI1 expression: high (no doxycycline) 0.00625 | 0.103 µM, library screen: screen3, EWS-FLI1 expression: low (doxycycline-induced shRNA knockdown) 0.00883 | 0.308 µM, library screen: screen3, EWS-FLI1 expression: high (no doxycycline) -0.0309 | 0.308 µM, library screen: screen3, EWS-FLI1 expression: low (doxycycline-induced shRNA knockdown) 0.0146 | 0.926 µM, library screen: screen3, EWS-FLI1 expression: high (no doxycycline) 0.0133 | 0.926 µM, library screen: screen3, EWS-FLI1 expression: low (doxycycline-induced shRNA knockdown) 0.00404 | 2.8 µM, library screen: screen3, EWS-FLI1 expression: high (no doxycycline) 0.0162 | 2.8 µM, library screen: screen3, EWS-FLI1 expression: low (doxycycline-induced shRNA knockdown) 0.0289 | 8.3 µM, library screen: screen3, EWS-FLI1 expression: high (no doxycycline) -0.0501 | 8.3 µM, library screen: screen3, EWS-FLI1 expression: low (doxycycline-induced shRNA knockdown) 0.00607 | 25 µM, library screen: screen3, EWS-FLI1 expression: high (no doxycycline) 0.0363 | 25 µM, library screen: screen3, EWS-FLI1 expression: low (doxycycline-induced shRNA knockdown) -0.0432

O=c1cc(-c2ccccc2)oc2c(O)c(O)ccc12
inactive: [1] 0.189 | [2] -0.0108 | [5] 0.128 | [6] 0.0489
